Cycloheximide cs = counter-screen for Shiga toxin inhibitors: cycloheximide protein synthesis inhibition | cell reporter, cycloheximide protein synthesis inhibition counterscreen | max response, % | 300,000 tested, 12% active; in the data active means max response mostly above about 13%, no sharp cut-off; inactive means mostly below about 14%; further: read at 38.3 µM for the half of the compounds with a filed dose; 0% is about no effect
Marburg entry inh = Marburg virus entry inhibition; Marburg virus pseudotyped entry inhibition, cell reporter; Potency, µM (highest dose often 37.8 µM), inactives show at the top dose activity change, negative = inhibition, actives largely listed as inhibitors; 300,000 tested, 1.8% active; AID 540276; calls by dose curve; tested in HEK293 cells; further: potency means the concentration at half of the fitted maximal effect; on the % scale 0 is the no-effect control and ±100 the full control effect
Shiga inhibitor = blocks Shiga toxin action in Vero cells. Vero cells, Shiga toxin protein synthesis inhibition reporter. inhibition, % at 38.7 µM. 290,000 tested, 9.2% active. AID 2315; in the data active means inhibition mostly above about 28%, no sharp cut-off; inactive means mostly below about 43%; further: 0% is about no effect
Lassa entry inh = inhibitors of Lassa virus binding or cell entry. Potency, µM (highest dose often 37.9 µM), without a hit: at the top dose activity change, negative = inhibition, most hits filed as inhibitors. 300,000 tested, 1.2% active. AID 540256. Lassa virus pseudotype entry inhibition, cell reporter; calls by dose curve; tested in HEK293 cells; further: potency means the concentration at half of the fitted maximal effect; on the % scale 0 is the no-effect control and ±100 the full control effect; nearly all actives have a fitted effect of over 50% in size
* marks the source's active call; other numbers are inactive results; ? = inconclusive; nt = not tested or not shown; [ ] = dose if it differs, or a comment. Only some compounds are listed: those with a hit (about 12% of all), similar ones and a draw of the others.

SMILES | Cycloheximide cs | Marburg entry inh | Shiga inhibitor | Lassa entry inh
COc1cccc2sc(Nc3nnc(-c4cccs4)o3)nc12 | 21* | ? | 74* | ?
Cn1c(C(=O)O)cc2c(=O)n3ccccc3nc21 | -3 | nt | -5 | nt
CC(=O)CCS(=O)(=O)c1ccc(Oc2ccc(S(=O)(=O)CCC(C)=O)cc2)cc1 | 17* | ? | 23* | -10%
Cc1ccsc1CN(C)CC(=O)Nc1cccc(S(=O)(=O)N(C)c2ccccc2)c1 | nt | ? | nt | -22%
Cc1ccc(-n2ncc3c(=O)n(CC#N)cnc32)cc1C | 65* | 21% | 40 | 20%
CC1CCc2sc(C(=O)N(C)CC(=O)Nc3ccc(N4CCOCC4)cc3)cc2C1 (stereo not given) | -3 | -3% | 13 | -6%
Cc1c(C)n(CCN(C)C)c2ccc(C(=O)OCCN(C)C)cc12 | 1 | nt | 11 | nt
COc1ccc(N/C=C/C(=O)c2ccccc2)cc1 | 9 | nt | nt | nt
O=C(Nc1ccc(Cl)c(Cl)c1)N1CCC(N2CCCCC2)CC1 | -5 | -13% | -16 | 13%
CCn1cc(Br)c(C(=O)Nc2ccc(F)cc2F)n1 | 25* | nt | 45* | nt
O=C1NC2(C=Cc3c(ccc4ccccc34)O2)Oc2ccccc21 (stereo not given) | 31* | -21% | 84* | 4%
O=C(Cc1c[nH]c2ccccc12)NCc1ccc2c(c1)OCO2 | 19* | 14% | 16 | 21%
Clc1ccc(CSc2ccc(-c3cccs3)nn2)cc1 | nt | nt | nt | 12%[46.1 µM]
C/C(=N\NC(=O)c1c(-c2ccccc2Cl)noc1C)c1cccc(NC(=O)C(C)C)c1 | -2 | -8% | -2 | -1%
CC1CCC(NCCNC(=O)c2ccco2)CC1 (stereo not given) | -4 | 15%[46.1 µM] | -5 | -20%
O=C(Nc1cccnc1)c1cccnc1 | -1 | -5% | 3 | 6%
Cc1cccc(C)c1NC(=O)CNC(=O)Cc1c[nH]c2ccccc12 | nt | 9% | nt | 9%
CS(=O)(=O)N(CC(=O)N1CCc2ccccc2C1)Cc1ccccc1 | -4 | 9% | -12 | -33%
O=C(CSc1nc2ccccc2[nH]1)NCc1ccccc1 | 36* | nt | 68* | nt
COc1ccc(/C=N/NC(=O)Cc2cc(OC)c(OC)cc2[N+](=O)[O-])cc1 | 8 | -24% | -3 | 7%
COc1ccc(-c2[nH]ncc2CNCCc2ncccc2C)cc1F | 6 | -24%[46.1 µM] | -1 | ?
Oc1ccc(-c2cn3ccccc3n2)cc1O | 3 | nt | -4 | nt
Cc1cc2oc(=O)cc(CSc3nnc(-c4cccs4)o3)c2cc1C(C)C | 11* | ? | 4 | ?
Cc1ccc(CSCC(=O)N(C)CC(=O)Nc2ccc(Cl)c(Cl)c2)cc1 | nt | -7% | nt | ?
CCCCCCCOc1ccc(OC(=O)c2cccnc2)cc1 | -2 | -23% | -4 | -30%
SMILES | Cycloheximide cs | Marburg entry inh | Shiga inhibitor | Lassa entry inh
O=C(NC1CC1)c1cc2c(F)cccc2s1 | 33* | -23%[46.1 µM] | 24 | 20%
COC(=O)c1c(C(=O)OC)c2c3cc(OC)c(OC)cc3cc([Si](C)(C)C)n2c1C(=O)OC | nt | 24%[14.2 µM] | nt | nt
COc1ccc(S(=O)(=O)Nc2nnc(Cc3ccc(OC)c(OC)c3)s2)cc1 | 9.2* | 8%[46.1 µM] | 21 | 0%
CCOC(=O)c1ccc(CN(Cc2ccccc2C)S(=O)(=O)c2ccc(F)c(C(=O)Nc3cccc(OC)c3)c2)cc1 | nt | nt | nt | -5%[46.1 µM]
O=C1CC(SCCc2nc3ccccc3[nH]2)C(=O)N1c1ccc(F)c(Cl)c1 (stereo not given) | nt | -1% | nt | 17%
O=C(COC(=O)c1cccs1)NCc1ccc2c(c1)OCO2 | 40* | 12% | 69* | ?
CC(C)NC(=O)CSc1nnc(-c2ccc(F)cc2)c2ccccc12 | -2 | nt | -15 | nt
CC(NC(=O)c1ccc(NC2=NC3CS(=O)(=O)CC3S2)cc1)c1ccccc1 (stereo not given) | -2 | nt | 4 | nt
COc1ccccc1N1CCN(C(c2cccs2)C(C)NC(=O)c2ccncc2)CC1 (stereo not given) | -2 | nt | 4 | nt
CCOC(=O)CCCCC1C(CCCC(=O)OCC)C=NN1C (stereo not given) | nt | 3% | nt | -12%[46.1 µM]
CCc1nc(OCc2ccccc2)c2sc3nc4c(cc3c2n1)COC(C)(C)C4 | -3 | 16µM* | 24 | 22%[14.3 µM]
O=C1/C(=C/c2ccccc2[N+](=O)[O-])COc2ccccc21 | 76* | nt | 155* | nt
COc1ccc(C)c2sc(=NC(=O)c3ccccc3)n(C)c12 | 18* | nt | 69* | nt
O=C(NCC1CCCO1)c1ccc(NC(=O)c2ccc([N+](=O)[O-])cc2)cc1 (stereo not given) | -2 | nt | 4 | nt
COc1ccc(-c2cc(-c3ccc(OC)cc3)nc(-c3ccc4c(c3)NC(=O)CO4)c2)cc1 | 2 | 3% | 15 | -7%
O=C(O)c1cc(S(=O)(=O)NCCOc2ccccc2)ccc1Cl | nt | -23% | nt | 2%
COc1ccccc1-c1ccc(/C=C2\C=CC(=O)O2)o1 | 45* | 12%[14.2 µM] | 92* | ?
Cc1cc(C)n(-c2nc(NC(C)(C)C)nc(NC(C)(C)C)n2)n1 | -4 | ? | -10 | 10%
S=C(Nc1ccc(Cl)cc1)NC1CCCCC1 | 41* | -29%[46.1 µM] | 68* | ?
Cc1ccc2sc3ccc(NC(=O)c4ccccc4Cl)cc3c(=O)c2c1 | 35* | ? | 43* | 1%
Cc1ccc(S(=O)(=O)N2C(=O)CCC2C(=O)O/N=C(\N)c2cccc([N+](=O)[O-])c2)cc1 (stereo not given) | -1 | nt | -3 | nt
CCCCOc1ccc(CSCCN=C(N)N)cc1 | 31* | ? | 42* | ?
CC(C)c1ccc(C2Sc3ccccc3NC3=C2C(=O)c2ccccc23)cc1 (stereo not given) | nt | ? | nt | 18%[46.1 µM]
CN(C)c1ccc(/C=C/c2cc[n+](C)cc2)cc1 | -3 | ? | -17 | ?
COc1cccc(C(=O)c2ncc(C(F)(F)F)cc2Cl)c1 | 28 | 28%[46.1 µM] | 34* | -1%
SMILES | Cycloheximide cs | Marburg entry inh | Shiga inhibitor | Lassa entry inh
COc1ccc(/C=C/C(=O)c2cc3c(cc2N)OCO3)cc1 | 33* | ? | 80* | 6%
O=c1[nH]cnc2c1oc1ccccc12 | 34* | 12% | 70* | 18%
CC(=O)c1c(C)[nH]c(C(=O)Nc2ccc(C)c(C)c2)c1C | 36* | 22% | 65* | 2%
COc1ccccc1C/C(N)=N/OC(=O)c1cccs1 | 18* | 11µM* | 40 | 10µM*
O=C(Nc1ccc(OCC(F)(F)C(F)F)c(C(F)(F)F)c1)c1ccccc1 | nt | -20% | nt | -16%
O=C(CNC(=O)c1ccc(Br)o1)NNC(=O)c1ccccc1F | -2 | ? | -5 | 10%
Cc1csc(Nc2nc(N)c(C(=O)Nc3ccccc3)o2)n1 | 39* | nt | 98* | nt
Cc1ccc(NC(c2nnc(-c3ccccc3)o2)c2ccccc2F)c(Cl)c1 (stereo not given) | nt | 19%[46.1 µM] | nt | 12%[46.1 µM]
Cc1ccccc1CCNC(=O)c1ccc(NC(=O)N2CC(C)Sc3ccccc32)cc1 (stereo not given) | nt | 28%[46.1 µM] | nt | 14%[46.1 µM]
CCOc1ccc(NC(=O)c2ccc(N)cc2)cc1 | 12* | nt | 25* | nt
CNC(=S)N1N=C(c2ccc(C)cc2)CC1c1ccc(N(C)C)cc1 (stereo not given) | 43* | -4% | 86 | -1%
Cc1[nH]nc(N)c1N=Nc1ccc(Br)cc1 | 29* | nt | 41* | nt
O=C(O)CSc1cc(NS(=O)(=O)c2cccc([N+](=O)[O-])c2)c2ccccc2c1O | 13* | nt | 11 | nt
O=C1c2ccccc2C(Nc2ccc3c(c2)OCCO3)N1c1ccccn1 (stereo not given) | 41* | nt | 70* | nt
O=S(=O)(NCCSc1nnnn1-c1ccccc1)c1cccs1 | 33* | ? | 43* | 2%
O=C(N/N=C/c1ccccc1O)c1ccc2c(c1)OCO2 | 50* | 5µM* | 96* | ?
